Assay outcomes deposited in PubChem by National Center for Advancing Translational Sciences (NCATS).
ATXN2 expr inh = ATXN2 expression inhibition | AID 1745845 | Potency, µM (series often up to 57 µM), for inactives: at the highest dose activity change, negative = inhibition, hits mostly inhibitors | actives 0.72% (n = 360,000) | HEK-293 ATXN2-luciferase reporter, luminescence, 24 h; further: on the % scale 0 is the no-effect control and ±100 the full control effect; nearly all actives have a fitted effect of over 55% in size
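ATXN2-luciferase reporter cells (luciferase flanked by upstream and downstream ATXN2 gene portions) were treated 24 h at 37 °C with compounds at up to 57 uM. SteadyGlo luminescence gave expression; GF-AFC fluorescence gave viability.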
S2 tox = cell viability loss in ATXN counter-screen. S2 cells (HEK-293 line with an ATXN2-luciferase reporter) viability, CellTiter-Fluor protease fluorescence, 24 h. Potency, µM (series often up to 56.7 µM), hits mostly cytotoxic. actives 0.49% (n = 400,000). AID 651635; further: nearly all actives have a fitted effect of over 40% in size
KB-V1 cytotox = kills drug-selected multidrug resistant KB-V1 cells; Potency, µM (titrated, usually from 46.1 µM), actives largely listed as cytotoxic; KB-V1 MDR cells viability, CellTiter-Glo, 72 h; actives 3.4% (n = 400,000); further: on the % scale 0 is the no-effect control and ±100 the full control effect; nearly all actives have a fitted effect of over 60% in size
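Luminescent ATP read-out (CellTiter-Glo, 10 min) measures survival of drug-selected KB-V1 MDR cells after 72 h, 37 degrees C compound exposure. Medium: phenol-red-free DMEM, 10% FBS. Values from fitted concentration-response curves.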
HT1080 IDH1KD tx = HT-1080 IDH1 knockdown cell toxicity (counter line) | AID 686971 | actives 2% (n = 360,000) | Potency, µM (titrated, usually from 46.1 µM), for the others: at the highest dose activity, negative = toxicity, actives largely listed as cytotoxic | HT-1080 IDH1 knockdown viability, ATP luminescence, 48 h;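 further: 0% = DMSO wells and -100% = cell-free medium wells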
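After a 2 h attachment period, IDH1KD HT-1080 cells took pin-transferred compound for 48 h at 37 °C; ATP-based luminescence after 10 min room-temperature reagent incubation reported viability.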
HT1080NT lethal = kills 2HG-producing HT-1080-NT fibrosarcoma cells; HT-1080-NT fibrosarcoma viability, CellTiter-Glo ATP luminescence, 48 h; actives 1.6% (n = 360,000); Potency, µM (highest dose often 46.1 µM), for the others: at the top dose activity, negative = less viability, most hits filed as cytotoxic;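 further: NT is the 2HG producing partner of a matched IDH1 knockdown line; 0% = DMSO-treated cells and -100% = media-only wells without cells; nearly all actives have a fitted effect of over 55% in size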
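750 cells/well, RPMI + 5% FBS; 2 h settle, compound pin-transfer, 48 h at 37 degrees C. CellTiter-Glo 10 min RT, luminescence. Normalized to DMSO and media-only wells.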
KB-3-1 cytotox = kills parental KB-3-1 adenocarcinoma cells; KB-3-1 viability, CellTiter-Glo ATP luminescence, 72 h; Potency, µM (top dose mostly 46.1 µM), hits mostly cytotoxic; actives 1.4% (n = 400,000); further: on the % scale 0 is the no-effect control and ±100 the full control effect; nearly all actives have a fitted effect of over 60% in size
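Cytotoxicity measured as CellTiter-Glo luminescence after 72 h at 37 C. Compound titrations were pinned onto drug-naive KB-3-1 parental adenocarcinoma cells grown in DMEM with 10% FBS, and normalized data fitted to concentration-response curves.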
The depositor's hits bear a star; i = inactive; ? = inconclusive; · = not tested or not shown; [ ] = remark or other dose. A selection: hits, their analogues and other compounds. The true share with any hit is near 6.2%. The call rests on the fitted dose curve; in most records, active means well fitted curve in the direction sought with a large enough effect; inconclusive means small, poorly fitted or top-dose-only effect, or another doubt; inactive means no such curve, though single readings can be large; an effect the other way counts as inactive or inconclusive. Potency means the concentration at half of the fitted maximal effect.

SMILES	ATXN2 expr inh	S2 tox	KB-V1 cytotox	HT1080 IDH1KD tx	HT1080NT lethal	KB-3-1 cytotox
CCN1CCN(C(c2ccccc2)c2nnnn2C(C)(C)C)CC1 (stereo not given)	12.4%	i	i	10.9%	13.6%	i
O=S(=O)(c1ccc(Cl)cc1)n1ccc(-c2cccc(OCc3c(F)cccc3Cl)c2)n1	0.7%	i	i	-0.9%	8.9%	i
CC(=O)N1CCN(c2cc(N3CCc4ccccc4C3)c(F)cc2[N+](=O)[O-])CC1	?	?	18.4µM*	?	?	i
Oc1c(C(Nc2ccccn2)c2ccccn2)ccc2cccnc12 (stereo not given)	5.01µM*	?	5.8µM*	8.2µM*	?	14.6µM*
CN(Cc1ccc(C#CCCO)cc1)CC1CCCN(CCc2ccc(Cl)cc2)C1 (stereo not given)	·	?	i	?	25.9µM*	i
CCOc1ccc(S(=O)(=O)NCCC(=O)N2CCN(Cc3ccccc3)CC2)cc1	-1.7%	i	?	-11.5%	4.3%	i
O=C(N/N=C/c1ccccn1)c1cc(-c2cccc3ccccc23)n[nH]1	-21.4%	i	i	-24.1%	-28.5%	i
CCOC(=O)c1cnc(NCc2ccccc2)nc1C	·	·	i	9.6%	8.9%	?
CC(=O)c1cccc(Nc2cc(C)nc3c(C)cc(C)cc23)c1	?	?	16.4µM*	?	-17.8%	i
Cc1ccc2c(C)cc[n+](CCCS(=O)(=O)[O-])c2c1	-1.7%	i	i	13.2%	9.8%	i
CCC1CN(CC(=O)NCc2ccc3c(c2)OCO3)Cc2ccc(Cl)cc2O1 (stereo not given)	·	i	·	·	·	·
Cc1ccc(C)c(CSc2nnc([C@@H](N)C(C)C)o2)c1	2.5%	i	14.6µM*	-9.1%	-9.1%	i
Cc1nn(C(C)(C)C)c(OC(=O)c2ccc3c(c2)OCO3)c1S(=O)(=O)c1ccccc1	-7.9%	i	i	?	20.6µM*	i
CCCCCCCCCC(=O)N[C@H](CN1CCOCC1)[C@H](O)c1ccccc1	-8.0%	i	?	?	16.4µM*	i
COc1ccccc1C(=O)N1CCCC(c2nc(SCCN3CCOCC3)ncc2C)C1 (stereo not given)	·	i	·	·	·	·
OC1(c2ccc(Br)cc2)CCNCC1	?	i	i	?	22.4µM*	i
CCOC(=O)c1c(-c2ccccc2)nc2ccc(C)cn12	26.4%	?	20.6µM*	4.7%	8.2%	i
Cc1nc2cc(NC(=O)[C@@H]3C[C@@H](Sc4ccccn4)CN3Cc3ccccc3F)ccc2s1	·	i	·	·	·	·
CCOc1cc(CNCCCN2CCOCC2)ccc1OCC(=O)Nc1cccc2ccccc12	-33.2%	?	i	11.2µM*	10µM*	i
CCN(CC)CCn1c(=S)[nH]c2ccc(Cl)cc2c1=O	?	i	i	?	?	i
Cc1ccc(OCc2nc(-c3ccc(C(=O)NCCc4ccc(Cl)cc4)cc3)oc2C)cc1	-6.5%	i	i	·	·	i
COc1ccc(/C=C(/CC(=O)NCc2ccc(Cl)cc2)c2nc3ccccc3s2)cc1	5.0%	i	10.3µM*	-9.3%	7.0%	i
O=C(CCCCCCCC(=O)N1CCCCCC1)N1CCCCCC1	-3.7%	i	·	0.9%	0.0%	·
CC1OC(CC(=O)O)CC2=C1C(=O)c1c(O)cccc1C2=O (stereo not given)	1.19µM*	0.947µM*	2.91µM*	0.259µM*	1.3µM*	3.66µM*
COc1cc(CC(=O)NCc2ccc3c(c2)OCO3)cc(OC)c1OC	6.5%	i	i	8.2%	13.4%	?
SMILES	ATXN2 expr inh	S2 tox	KB-V1 cytotox	HT1080 IDH1KD tx	HT1080NT lethal	KB-3-1 cytotox
COc1ccc(-c2ccc(-c3nc4c(c(=O)[nH]c(=O)n4Cc4ccccc4)n3C)o2)c([N+](=O)[O-])c1	-28.1%[11.3 µM]	i	i	-0.2%	-1.3%	?
C=CCN1CC(c2nc3ccccc3n2CCOc2ccccc2)CC1=O (stereo not given)	-4.6%	i	14.6µM*	2.7%	-0.1%	i
CC1Cc2ccccc2N1C(=S)NC(=O)c1ccc(Cl)cc1Cl (stereo not given)	?	?	16.4µM*	-3.0%	-3.5%	i
CN(C)c1ccc(-c2csc(C(C)(O)c3cccc(F)c3)n2)cc1 (stereo not given)	12.9%	i	?	?	25.9µM*	i
Cc1c(F)cccc1NS(=O)(=O)c1cccs1	5.1%	i	i	·	·	i
CC(=O)Nc1ccc(NC(=O)CCCCCN2C(=O)c3ccccc3C2=O)cc1	5.3%	?	i	4.1%	1.2%	i
CCOc1ccccc1NC(=S)N(Cc1cc2ccc(C)cc2[nH]c1=O)CC1CCCN1CC (stereo not given)	2.3%	?	i	-28.7%	?	13µM*
Cc1ccc(C(C)n2cc(C(=O)NCc3cccnc3)nn2)cc1 (stereo not given)	3.8%	i	14.6µM*	0.2%	-9.1%	i
COc1ccc(-c2cn3nc(N4CCCC(C(=O)Nc5cccc(Cl)c5C)C4)sc3n2)cc1 (stereo not given)	·	·	i	·	·	i
CC(=O)Nc1scc(C)c1-c1nc2ccccc2s1	8.5%	·	i	-25.6%	-20.0%	i
COc1ccc(CNCCC(c2ccc(OC)cc2)c2ccccc2OC)cc1 (stereo not given)	-36.6%	?	?	20.6µM*	14.6µM*	?
COc1ccc2c(c1)CCc1c(C(=O)Nc3ccccc3C(F)(F)F)noc1-2	14.2%	i	i	·	·	i
Cc1ccc(C)c(S(=O)(=O)C(C#N)c2nc3ccccc3nc2N2CC(C)OC(C)C2)c1 (stereo not given)	-21.8%	i	?	?	?	18.4µM*
O=C(C[C@@H]1C/C=C/CC[C@H](Cc2ccc(F)cc2)C(=O)OC[C@@H](Cc2ccccc2)NC1=O)N[C@H](CO)Cc1ccccc1	11.2µM*	12.6µM*	i	?	?	?
Cc1ccc(OCC(=O)N2CCN(c3nnc(-c4ccc(C)cc4)c4ccccc34)CC2)cc1	28.2µM*	?	2.59µM*	?	14.1µM*	16.4µM*
CCc1ccccc1NC(=O)c1oc(=O)c2ccccc2c1-c1ccccc1	6.6%	i	?	·	·	i
CC(C)Oc1ccc(CN2CCCC(CO)(Cc3ccc(F)cc3)C2)cc1 (stereo not given)	-17.4%	i	i	29.1µM*	?	i
CCN1C(=O)CC(c2ccccc2)N(C2CCCC2)c2nc(Nc3ccc(C(=O)NC4CCN(C)CC4)cc3OC)ncc21 (stereo not given)	?	·	?	23.1µM*	?	18.4µM*
